Assay results: publication PMC7862700, “An all-to-all approach to the identification of sequence-specific readers for epigenetic DNA modifications on cytosine”

Assays:
Assay in all cases: DAPPL (digital affinity profiling via proximity ligation, sequencing); 10 mM Tris-HCl pH 7.5, 50 mM NaCl, 1 mM DTT, 4% glycerol, room temperature, 30 min; GST-TFs on glutathione beads, 16-mer random dsDNA library, 0.1% formaldehyde crosslink after washing; high values mean tight binding
Settings in all cases: protein: recombinant; tags: N-terminal GST; dsDNA, one strand shown
FLI1 = molecular target: T1, FLI1 (Homo sapiens, UniProt Q01543 1-452)
T1 sequence: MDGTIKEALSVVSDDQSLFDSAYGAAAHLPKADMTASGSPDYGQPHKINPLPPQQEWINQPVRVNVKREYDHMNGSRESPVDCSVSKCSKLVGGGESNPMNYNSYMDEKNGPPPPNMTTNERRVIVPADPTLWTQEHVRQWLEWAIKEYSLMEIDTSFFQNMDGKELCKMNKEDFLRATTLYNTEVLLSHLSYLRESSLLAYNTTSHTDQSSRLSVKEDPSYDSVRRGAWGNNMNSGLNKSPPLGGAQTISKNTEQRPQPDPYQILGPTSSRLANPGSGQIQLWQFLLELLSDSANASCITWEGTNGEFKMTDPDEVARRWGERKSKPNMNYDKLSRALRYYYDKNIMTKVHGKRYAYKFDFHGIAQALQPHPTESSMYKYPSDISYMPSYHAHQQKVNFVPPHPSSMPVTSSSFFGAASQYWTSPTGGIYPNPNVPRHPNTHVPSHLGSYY
Summary of the method: (§1)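 After expression in yeast as GST fusions, human transcription factors were bound to glutathione beads, DNA-barcoded and mixed with a tag-only sample. The pools were incubated with 200 nmole of a 16-mer random double-stranded DNA library in Tris/NaCl/DTT/glycerol buffer (30 min, room temperature), washed and crosslinked with 0.1% formaldehyde. Proximity ligation with BsaI/T4 ligase ran for 1 h at 37 °C, before PCR amplification and sequencing on an Illumina NextSeq500. Binding signal is a hexamer's read frequency for a factor divided by its frequency for the tag-only sample.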

GABPA = molecular target: T2, GABPA (Homo sapiens, UniProt Q06546 1-454)
T2 sequence: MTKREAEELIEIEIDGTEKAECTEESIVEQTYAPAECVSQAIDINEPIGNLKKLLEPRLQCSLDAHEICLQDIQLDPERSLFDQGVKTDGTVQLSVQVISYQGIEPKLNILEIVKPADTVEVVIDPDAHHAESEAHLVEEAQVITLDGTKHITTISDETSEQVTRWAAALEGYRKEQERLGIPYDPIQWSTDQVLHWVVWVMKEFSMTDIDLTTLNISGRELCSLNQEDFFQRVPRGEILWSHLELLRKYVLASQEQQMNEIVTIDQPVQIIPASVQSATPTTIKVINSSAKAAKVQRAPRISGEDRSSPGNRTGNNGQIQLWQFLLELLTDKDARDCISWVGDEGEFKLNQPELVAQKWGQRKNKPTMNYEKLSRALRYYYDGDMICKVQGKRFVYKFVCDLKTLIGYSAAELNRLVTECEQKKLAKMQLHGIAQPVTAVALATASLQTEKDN
Summary of the method: as §1

ERG = molecular target: T3, ERG (Homo sapiens, UniProt P11308 1-479)
T3 sequence: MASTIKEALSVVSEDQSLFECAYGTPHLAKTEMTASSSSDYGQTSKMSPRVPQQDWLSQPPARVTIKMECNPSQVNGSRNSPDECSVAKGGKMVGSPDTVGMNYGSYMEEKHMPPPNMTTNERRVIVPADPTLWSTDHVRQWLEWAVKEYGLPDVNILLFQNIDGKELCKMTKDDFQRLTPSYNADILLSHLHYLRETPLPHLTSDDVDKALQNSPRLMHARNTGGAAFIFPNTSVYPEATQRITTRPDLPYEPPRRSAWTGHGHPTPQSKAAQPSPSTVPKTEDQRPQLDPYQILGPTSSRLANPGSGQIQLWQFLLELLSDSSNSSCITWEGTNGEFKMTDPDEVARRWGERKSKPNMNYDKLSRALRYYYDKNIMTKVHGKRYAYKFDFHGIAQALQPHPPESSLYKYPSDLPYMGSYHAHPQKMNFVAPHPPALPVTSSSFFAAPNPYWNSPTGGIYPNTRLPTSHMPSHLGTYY
Summary of the method: as §1

ELF1 = ELF1 (Homo sapiens, UniProt P32519 1-619)
ELF1, sequence (P32519 whole entry): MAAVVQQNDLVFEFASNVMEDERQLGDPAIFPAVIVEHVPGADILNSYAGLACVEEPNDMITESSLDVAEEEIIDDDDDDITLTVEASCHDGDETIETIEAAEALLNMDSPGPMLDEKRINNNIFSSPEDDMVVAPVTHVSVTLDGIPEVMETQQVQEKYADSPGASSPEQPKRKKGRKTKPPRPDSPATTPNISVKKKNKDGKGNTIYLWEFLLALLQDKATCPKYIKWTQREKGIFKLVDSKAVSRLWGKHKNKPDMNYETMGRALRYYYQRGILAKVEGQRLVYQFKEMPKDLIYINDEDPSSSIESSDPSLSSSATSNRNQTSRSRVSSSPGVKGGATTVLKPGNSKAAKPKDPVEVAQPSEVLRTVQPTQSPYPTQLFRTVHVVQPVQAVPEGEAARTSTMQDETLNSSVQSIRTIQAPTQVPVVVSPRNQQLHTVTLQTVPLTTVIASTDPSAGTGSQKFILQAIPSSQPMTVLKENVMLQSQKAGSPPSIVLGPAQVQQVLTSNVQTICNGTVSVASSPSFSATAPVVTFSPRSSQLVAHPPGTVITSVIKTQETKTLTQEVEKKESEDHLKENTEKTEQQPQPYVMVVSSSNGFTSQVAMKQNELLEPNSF
Summary of the method: as §1

EHF = molecular target: T4, EHF (Homo sapiens, UniProt Q9NZC4 1-300)
T4 sequence: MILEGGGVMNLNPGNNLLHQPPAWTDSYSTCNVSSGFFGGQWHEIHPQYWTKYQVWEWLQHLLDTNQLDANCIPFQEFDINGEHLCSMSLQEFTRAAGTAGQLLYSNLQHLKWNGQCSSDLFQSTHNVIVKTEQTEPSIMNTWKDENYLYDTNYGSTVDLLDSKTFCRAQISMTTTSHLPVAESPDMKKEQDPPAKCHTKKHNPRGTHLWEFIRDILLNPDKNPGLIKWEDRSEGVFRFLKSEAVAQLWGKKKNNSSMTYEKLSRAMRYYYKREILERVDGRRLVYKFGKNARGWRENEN
Summary of the method: as §1

SPI1 = SPI1 (Homo sapiens, UniProt P17947 1-270)
Summary of the method: as §1

SPIB = SPIB (Homo sapiens, UniProt Q01892 1-262)
SPIB, sequence (Q01892 whole entry): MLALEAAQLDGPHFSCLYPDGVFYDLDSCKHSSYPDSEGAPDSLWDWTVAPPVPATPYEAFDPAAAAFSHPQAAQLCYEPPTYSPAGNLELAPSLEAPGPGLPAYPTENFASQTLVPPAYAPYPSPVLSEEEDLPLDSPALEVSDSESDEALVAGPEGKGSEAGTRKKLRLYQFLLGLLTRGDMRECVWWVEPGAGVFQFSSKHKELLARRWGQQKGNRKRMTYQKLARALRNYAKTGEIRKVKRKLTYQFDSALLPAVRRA
Summary of the method: as §1

ELK3 = molecular target: T5, ELK3 (Homo sapiens, UniProt P41970 1-407)
T5 sequence: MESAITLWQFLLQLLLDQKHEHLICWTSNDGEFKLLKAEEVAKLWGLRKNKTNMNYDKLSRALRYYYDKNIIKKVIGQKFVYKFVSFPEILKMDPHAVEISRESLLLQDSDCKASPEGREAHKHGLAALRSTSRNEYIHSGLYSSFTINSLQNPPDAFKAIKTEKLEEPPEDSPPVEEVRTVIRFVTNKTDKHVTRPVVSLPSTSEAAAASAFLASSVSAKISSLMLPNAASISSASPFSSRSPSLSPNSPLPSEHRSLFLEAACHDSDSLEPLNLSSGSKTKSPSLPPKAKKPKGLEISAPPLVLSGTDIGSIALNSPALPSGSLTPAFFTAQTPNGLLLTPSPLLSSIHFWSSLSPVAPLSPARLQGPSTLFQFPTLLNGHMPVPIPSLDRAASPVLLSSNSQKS
Summary of the method: as §1

FEV = molecular target: T6, FEV (Homo sapiens, UniProt Q99581 1-238)
T6 sequence: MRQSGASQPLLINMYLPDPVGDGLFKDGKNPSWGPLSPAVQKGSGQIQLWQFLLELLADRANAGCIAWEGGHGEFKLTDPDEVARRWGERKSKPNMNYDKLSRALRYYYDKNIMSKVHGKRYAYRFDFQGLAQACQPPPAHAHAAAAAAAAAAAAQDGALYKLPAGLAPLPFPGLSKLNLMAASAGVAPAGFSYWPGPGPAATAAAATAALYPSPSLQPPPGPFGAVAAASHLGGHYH
Summary of the method: as §1

ETV5 = ETV5 (Homo sapiens, UniProt P41161 1-510)
ETV5, sequence (P41161 whole entry): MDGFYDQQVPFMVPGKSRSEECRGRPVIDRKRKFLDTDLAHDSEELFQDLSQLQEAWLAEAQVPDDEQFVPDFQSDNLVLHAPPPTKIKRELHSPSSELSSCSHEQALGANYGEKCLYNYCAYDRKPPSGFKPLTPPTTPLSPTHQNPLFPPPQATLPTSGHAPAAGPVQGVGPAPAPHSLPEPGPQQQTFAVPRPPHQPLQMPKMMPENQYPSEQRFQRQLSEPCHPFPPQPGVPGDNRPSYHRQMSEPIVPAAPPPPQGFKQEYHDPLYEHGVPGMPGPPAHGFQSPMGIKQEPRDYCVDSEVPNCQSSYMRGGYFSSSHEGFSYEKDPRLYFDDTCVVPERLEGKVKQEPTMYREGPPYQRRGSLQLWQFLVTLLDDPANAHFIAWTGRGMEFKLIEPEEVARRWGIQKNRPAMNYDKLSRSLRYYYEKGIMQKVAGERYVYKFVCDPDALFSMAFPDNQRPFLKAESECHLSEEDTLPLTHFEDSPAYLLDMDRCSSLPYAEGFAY
Summary of the method: as §1

SPIC = molecular target: T7, SPIC (Homo sapiens, UniProt Q8N5J4 1-248)
T7 sequence: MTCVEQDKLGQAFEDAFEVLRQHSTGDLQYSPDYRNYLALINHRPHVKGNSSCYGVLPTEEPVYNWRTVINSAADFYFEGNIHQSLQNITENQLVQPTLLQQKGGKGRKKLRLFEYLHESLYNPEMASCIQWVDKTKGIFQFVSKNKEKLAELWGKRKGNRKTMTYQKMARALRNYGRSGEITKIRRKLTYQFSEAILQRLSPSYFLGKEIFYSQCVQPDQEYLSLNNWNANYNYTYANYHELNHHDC
Summary of the method: as §1

ELF4 = ELF4 (Homo sapiens, UniProt Q99607 1-663)
ELF4, sequence (Q99607 whole entry): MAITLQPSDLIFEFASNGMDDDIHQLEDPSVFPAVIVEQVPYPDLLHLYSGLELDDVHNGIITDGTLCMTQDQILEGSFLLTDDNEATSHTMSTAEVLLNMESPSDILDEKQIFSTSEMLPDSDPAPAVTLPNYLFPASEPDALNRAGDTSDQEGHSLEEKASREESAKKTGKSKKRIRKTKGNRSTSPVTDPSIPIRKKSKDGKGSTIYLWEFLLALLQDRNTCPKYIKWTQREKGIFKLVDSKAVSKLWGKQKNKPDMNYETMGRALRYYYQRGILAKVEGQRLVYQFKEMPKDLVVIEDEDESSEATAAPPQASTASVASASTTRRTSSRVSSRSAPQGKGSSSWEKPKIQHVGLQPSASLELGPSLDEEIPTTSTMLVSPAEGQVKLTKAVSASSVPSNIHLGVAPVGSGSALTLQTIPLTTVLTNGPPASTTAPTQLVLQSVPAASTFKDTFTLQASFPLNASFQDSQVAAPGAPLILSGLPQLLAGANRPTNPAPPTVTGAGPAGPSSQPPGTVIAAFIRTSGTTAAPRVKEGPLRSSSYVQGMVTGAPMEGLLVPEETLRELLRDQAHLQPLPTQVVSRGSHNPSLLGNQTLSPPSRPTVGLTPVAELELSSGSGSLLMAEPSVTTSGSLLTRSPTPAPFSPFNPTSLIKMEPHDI
Summary of the method: as §1

ETV1 = ETV1 (Homo sapiens, UniProt P50549 1-477)
ETV1, sequence (P50549 whole entry): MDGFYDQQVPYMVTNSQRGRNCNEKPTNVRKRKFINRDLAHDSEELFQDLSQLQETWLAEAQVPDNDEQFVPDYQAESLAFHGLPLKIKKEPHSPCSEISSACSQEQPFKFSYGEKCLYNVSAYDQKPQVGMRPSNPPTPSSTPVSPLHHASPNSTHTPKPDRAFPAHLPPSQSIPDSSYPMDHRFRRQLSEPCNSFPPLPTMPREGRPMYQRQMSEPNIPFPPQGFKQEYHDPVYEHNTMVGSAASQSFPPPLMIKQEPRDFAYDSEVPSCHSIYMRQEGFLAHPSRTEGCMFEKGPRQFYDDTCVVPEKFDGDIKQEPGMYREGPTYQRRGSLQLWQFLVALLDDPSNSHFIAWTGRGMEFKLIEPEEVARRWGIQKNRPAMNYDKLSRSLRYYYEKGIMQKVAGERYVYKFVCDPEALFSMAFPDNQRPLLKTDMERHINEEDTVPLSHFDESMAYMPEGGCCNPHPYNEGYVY
Summary of the method: as §1

ERF = molecular target: T8, ERF (Homo sapiens, UniProt P50548 1-548)
T8 sequence: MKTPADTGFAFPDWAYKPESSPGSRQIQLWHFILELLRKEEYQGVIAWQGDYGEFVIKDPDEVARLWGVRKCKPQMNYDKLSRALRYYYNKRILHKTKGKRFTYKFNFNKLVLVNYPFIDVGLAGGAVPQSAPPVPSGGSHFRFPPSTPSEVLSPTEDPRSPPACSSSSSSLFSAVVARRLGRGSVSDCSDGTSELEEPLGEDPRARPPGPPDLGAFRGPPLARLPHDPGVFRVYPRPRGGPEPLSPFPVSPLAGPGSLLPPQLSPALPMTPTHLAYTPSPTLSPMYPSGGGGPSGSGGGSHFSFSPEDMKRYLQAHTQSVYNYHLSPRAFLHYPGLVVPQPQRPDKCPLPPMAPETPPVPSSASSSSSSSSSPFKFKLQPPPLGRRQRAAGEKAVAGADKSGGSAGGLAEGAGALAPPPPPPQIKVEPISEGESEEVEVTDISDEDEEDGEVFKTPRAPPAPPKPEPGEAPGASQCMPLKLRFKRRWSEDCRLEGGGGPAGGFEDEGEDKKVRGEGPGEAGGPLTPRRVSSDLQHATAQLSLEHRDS
Summary of the method: as §1

ETS2 = molecular target: T9, ETS2 (Homo sapiens, UniProt P15036 1-469)
T9 sequence: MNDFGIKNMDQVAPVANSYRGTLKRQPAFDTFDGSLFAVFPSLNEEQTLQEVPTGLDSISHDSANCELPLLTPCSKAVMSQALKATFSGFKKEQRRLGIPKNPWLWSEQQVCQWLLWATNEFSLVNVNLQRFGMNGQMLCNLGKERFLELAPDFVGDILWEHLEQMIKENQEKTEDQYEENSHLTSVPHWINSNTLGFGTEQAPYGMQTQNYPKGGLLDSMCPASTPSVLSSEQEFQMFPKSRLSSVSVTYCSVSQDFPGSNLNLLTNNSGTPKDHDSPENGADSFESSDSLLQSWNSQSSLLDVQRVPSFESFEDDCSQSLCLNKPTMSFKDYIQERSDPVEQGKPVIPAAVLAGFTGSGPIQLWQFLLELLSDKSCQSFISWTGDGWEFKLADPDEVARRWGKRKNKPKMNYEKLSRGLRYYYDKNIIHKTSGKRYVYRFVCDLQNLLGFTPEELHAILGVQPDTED
Summary of the method: as §1

SPDEF = molecular target: T10, SPDEF (Homo sapiens, UniProt O95238 1-335)
T10 sequence: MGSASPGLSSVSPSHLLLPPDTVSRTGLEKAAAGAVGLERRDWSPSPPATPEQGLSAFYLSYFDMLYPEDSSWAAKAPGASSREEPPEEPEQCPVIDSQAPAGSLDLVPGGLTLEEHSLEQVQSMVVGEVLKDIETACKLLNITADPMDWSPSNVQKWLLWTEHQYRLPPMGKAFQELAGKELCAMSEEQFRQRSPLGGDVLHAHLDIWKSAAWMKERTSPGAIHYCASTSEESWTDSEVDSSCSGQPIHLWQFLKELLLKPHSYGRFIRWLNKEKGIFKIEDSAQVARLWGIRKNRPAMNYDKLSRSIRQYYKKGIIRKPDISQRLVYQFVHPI
Summary of the method: as §1

ETV3 = molecular target: T11, ETV3 (Homo sapiens, UniProt P41162-2 1-143)
T11 sequence: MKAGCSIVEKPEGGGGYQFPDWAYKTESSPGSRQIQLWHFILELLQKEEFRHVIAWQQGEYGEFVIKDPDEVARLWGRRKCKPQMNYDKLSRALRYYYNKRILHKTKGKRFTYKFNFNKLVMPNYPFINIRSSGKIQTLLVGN
Summary of the method: as §1

ETV6 = ETV6 (Homo sapiens, UniProt P41212 1-452)
ETV6, sequence (P41212 whole entry): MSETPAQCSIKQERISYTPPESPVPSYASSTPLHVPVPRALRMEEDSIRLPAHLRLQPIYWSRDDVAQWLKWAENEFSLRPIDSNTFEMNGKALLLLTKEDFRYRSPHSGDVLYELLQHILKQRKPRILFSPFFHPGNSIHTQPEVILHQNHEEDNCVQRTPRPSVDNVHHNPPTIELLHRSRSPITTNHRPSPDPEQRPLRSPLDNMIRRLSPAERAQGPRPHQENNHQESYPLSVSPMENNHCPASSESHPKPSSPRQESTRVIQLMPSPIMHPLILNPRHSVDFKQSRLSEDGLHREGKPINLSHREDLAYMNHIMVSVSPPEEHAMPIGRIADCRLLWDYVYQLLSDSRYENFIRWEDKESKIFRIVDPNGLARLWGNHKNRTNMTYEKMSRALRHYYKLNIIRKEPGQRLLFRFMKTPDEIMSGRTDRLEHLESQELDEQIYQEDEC
Summary of the method: as §1

CGCTAT
binding signal (FLI1): 1.13 fold enrichment (6-mer frequency, TF over GST control)
binding signal (GABPA): 1.07 fold enrichment (6-mer frequency, TF over GST control)
binding signal (ERG): 1.09 fold enrichment (6-mer frequency, TF over GST control)
binding signal (ELF1): 1.09 fold enrichment (6-mer frequency, TF over GST control)
binding signal (EHF): 1.06 fold enrichment (6-mer frequency, TF over GST control)
binding signal (SPI1): 1.11 fold enrichment (6-mer frequency, TF over GST control)
binding signal (SPIB): 1.12 fold enrichment (6-mer frequency, TF over GST control)
binding signal (ELK3): 1.13 fold enrichment (6-mer frequency, TF over GST control)
binding signal (FEV): 1.04 fold enrichment (6-mer frequency, TF over GST control)
binding signal (ETV5): 1.1 fold enrichment (6-mer frequency, TF over GST control)
binding signal (SPIC): 1.01 fold enrichment (6-mer frequency, TF over GST control)
binding signal (ELF4): 1.15 fold enrichment (6-mer frequency, TF over GST control)
binding signal (ETV1): 1.09 fold enrichment (6-mer frequency, TF over GST control)
binding signal (ERF): 1.16 fold enrichment (6-mer frequency, TF over GST control)
binding signal (ETS2): 1.03 fold enrichment (6-mer frequency, TF over GST control)
binding signal (SPDEF): 1.1 fold enrichment (6-mer frequency, TF over GST control)
binding signal (ETV3): 1.14 fold enrichment (6-mer frequency, TF over GST control)
binding signal (ETV6): 1.09 fold enrichment (6-mer frequency, TF over GST control)
